# ChEMBL document CHEMBL1961873, “Compounds: GSK PKIS; Assays: Nanosyn kinase panel” (2012)
# Experiments:
# [1] = molecular target: T1, Inhibitor of nuclear factor kappa-B kinase subunit epsilon (Homo sapiens) (UniProt Q14164); details: at 1 µM;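 note: reported values are averaged percent inhibition figures against human IKKε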
# T1 sequence (whole entry): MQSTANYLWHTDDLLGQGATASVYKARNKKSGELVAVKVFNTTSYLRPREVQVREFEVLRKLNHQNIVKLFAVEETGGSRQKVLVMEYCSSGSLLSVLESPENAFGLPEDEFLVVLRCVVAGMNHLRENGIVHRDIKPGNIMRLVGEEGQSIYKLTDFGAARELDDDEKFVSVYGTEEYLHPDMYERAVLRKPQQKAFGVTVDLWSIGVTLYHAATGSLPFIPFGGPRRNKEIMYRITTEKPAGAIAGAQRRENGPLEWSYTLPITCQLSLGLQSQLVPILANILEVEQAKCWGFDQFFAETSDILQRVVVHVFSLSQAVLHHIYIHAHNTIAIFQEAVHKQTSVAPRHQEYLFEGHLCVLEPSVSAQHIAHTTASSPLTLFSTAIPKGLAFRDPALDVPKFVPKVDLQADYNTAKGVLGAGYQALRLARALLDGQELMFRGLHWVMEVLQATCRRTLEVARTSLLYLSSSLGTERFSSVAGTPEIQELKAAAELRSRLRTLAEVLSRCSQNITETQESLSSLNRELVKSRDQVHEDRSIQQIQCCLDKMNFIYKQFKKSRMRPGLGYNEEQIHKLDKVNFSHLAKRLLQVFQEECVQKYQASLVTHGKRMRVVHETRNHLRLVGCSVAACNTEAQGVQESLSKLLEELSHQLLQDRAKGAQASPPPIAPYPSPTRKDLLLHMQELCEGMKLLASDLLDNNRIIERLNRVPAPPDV
# [2] = molecular target: T2, Serine/threonine-protein kinase Nek1 (Homo sapiens) (UniProt Q96PY6); details: at 0.1 µM
# T2 sequence (whole entry): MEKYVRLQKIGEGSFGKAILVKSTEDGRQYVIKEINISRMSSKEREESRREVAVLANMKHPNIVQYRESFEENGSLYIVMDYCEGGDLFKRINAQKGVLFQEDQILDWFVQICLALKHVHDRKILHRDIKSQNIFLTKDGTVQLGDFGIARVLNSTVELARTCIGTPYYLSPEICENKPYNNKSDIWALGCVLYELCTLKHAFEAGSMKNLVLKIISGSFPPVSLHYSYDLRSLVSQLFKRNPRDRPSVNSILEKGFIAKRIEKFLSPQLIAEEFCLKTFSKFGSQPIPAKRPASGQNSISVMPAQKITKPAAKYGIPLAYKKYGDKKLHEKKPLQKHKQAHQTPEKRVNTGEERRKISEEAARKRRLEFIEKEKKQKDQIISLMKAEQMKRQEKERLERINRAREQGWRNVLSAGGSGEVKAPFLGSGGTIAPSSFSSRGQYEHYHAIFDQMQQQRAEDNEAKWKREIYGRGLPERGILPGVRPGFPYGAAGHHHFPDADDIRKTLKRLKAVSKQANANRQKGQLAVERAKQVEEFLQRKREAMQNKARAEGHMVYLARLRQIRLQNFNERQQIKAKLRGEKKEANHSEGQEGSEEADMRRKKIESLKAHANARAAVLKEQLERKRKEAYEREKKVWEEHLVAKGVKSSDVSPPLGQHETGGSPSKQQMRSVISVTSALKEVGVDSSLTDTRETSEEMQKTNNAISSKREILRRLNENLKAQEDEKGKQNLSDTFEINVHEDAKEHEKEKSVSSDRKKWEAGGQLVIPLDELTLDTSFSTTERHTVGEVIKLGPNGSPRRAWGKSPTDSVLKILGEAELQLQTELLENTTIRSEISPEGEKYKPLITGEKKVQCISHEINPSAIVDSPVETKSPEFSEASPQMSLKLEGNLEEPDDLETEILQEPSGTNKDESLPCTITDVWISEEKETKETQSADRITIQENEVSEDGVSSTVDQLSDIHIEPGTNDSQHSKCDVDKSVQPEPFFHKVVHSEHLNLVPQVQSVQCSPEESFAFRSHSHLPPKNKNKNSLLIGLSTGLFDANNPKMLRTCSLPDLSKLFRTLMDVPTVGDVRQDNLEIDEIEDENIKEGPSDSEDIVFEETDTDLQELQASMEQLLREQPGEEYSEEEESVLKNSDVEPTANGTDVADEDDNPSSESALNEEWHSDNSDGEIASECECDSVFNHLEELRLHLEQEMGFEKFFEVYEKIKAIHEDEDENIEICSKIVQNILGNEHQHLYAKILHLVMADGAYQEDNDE
# [3] = molecular target: T2, Serine/threonine-protein kinase Nek1 (Homo sapiens); details: at 1 µM
# [4] = molecular target: T3, Serine/threonine-protein kinase Nek2 (Homo sapiens) (UniProt P51955); details: at 0.1 µM
# T3 sequence (whole entry): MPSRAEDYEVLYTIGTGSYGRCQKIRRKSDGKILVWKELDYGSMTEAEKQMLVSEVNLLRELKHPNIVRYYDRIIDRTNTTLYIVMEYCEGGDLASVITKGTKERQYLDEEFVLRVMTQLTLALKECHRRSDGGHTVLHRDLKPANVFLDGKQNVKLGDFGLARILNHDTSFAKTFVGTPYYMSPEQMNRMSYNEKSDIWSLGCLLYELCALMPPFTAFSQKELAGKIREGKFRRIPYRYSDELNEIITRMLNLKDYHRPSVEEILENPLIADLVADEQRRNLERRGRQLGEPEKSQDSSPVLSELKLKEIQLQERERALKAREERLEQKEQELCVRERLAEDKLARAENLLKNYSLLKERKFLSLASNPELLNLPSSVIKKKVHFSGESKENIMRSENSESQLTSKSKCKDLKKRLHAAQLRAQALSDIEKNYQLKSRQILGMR
# [5] = molecular target: T3, Serine/threonine-protein kinase Nek2 (Homo sapiens); details: at 1 µM
# [6] = molecular target: Serine/threonine-protein kinase Nek6 (Homo sapiens) (UniProt Q9HC98); details: at 0.1 µM
# Sequence of Serine/threonine-protein kinase Nek6 (Homo sapiens) (Q9HC98 whole entry): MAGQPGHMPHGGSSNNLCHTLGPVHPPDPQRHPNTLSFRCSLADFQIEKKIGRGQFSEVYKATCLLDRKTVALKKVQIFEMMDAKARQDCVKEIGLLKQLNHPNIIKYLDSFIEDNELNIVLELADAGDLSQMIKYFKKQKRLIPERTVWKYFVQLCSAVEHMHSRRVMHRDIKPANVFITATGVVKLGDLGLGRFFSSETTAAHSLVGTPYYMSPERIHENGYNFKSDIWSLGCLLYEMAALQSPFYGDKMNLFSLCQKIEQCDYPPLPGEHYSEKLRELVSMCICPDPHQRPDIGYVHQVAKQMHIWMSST
# [7] = molecular target: Serine/threonine-protein kinase Nek6 (Homo sapiens) (UniProt Q9HC98); details: at 1 µM
# [8] = molecular target: Serine/threonine-protein kinase Nek7 (Homo sapiens) (UniProt Q8TDX7); details: at 0.1 µM
# Sequence of Serine/threonine-protein kinase Nek7 (Homo sapiens) (Q8TDX7 whole entry, looked up): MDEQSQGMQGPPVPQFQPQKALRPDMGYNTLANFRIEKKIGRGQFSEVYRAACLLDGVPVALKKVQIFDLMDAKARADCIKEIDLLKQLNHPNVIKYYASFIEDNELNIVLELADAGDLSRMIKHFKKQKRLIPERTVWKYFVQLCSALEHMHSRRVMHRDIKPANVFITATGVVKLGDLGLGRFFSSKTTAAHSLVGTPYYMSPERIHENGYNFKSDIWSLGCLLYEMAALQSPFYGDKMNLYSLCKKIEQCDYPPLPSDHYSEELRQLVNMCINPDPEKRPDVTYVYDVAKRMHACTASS
# [9] = molecular target: Serine/threonine-protein kinase Nek7 (Homo sapiens) (UniProt Q8TDX7); details: at 1 µM
# [10] = molecular target: T4, Serine/threonine-protein kinase Nek9 (Homo sapiens) (UniProt Q8TD19); details: at 0.1 µM
# T4 sequence (whole entry): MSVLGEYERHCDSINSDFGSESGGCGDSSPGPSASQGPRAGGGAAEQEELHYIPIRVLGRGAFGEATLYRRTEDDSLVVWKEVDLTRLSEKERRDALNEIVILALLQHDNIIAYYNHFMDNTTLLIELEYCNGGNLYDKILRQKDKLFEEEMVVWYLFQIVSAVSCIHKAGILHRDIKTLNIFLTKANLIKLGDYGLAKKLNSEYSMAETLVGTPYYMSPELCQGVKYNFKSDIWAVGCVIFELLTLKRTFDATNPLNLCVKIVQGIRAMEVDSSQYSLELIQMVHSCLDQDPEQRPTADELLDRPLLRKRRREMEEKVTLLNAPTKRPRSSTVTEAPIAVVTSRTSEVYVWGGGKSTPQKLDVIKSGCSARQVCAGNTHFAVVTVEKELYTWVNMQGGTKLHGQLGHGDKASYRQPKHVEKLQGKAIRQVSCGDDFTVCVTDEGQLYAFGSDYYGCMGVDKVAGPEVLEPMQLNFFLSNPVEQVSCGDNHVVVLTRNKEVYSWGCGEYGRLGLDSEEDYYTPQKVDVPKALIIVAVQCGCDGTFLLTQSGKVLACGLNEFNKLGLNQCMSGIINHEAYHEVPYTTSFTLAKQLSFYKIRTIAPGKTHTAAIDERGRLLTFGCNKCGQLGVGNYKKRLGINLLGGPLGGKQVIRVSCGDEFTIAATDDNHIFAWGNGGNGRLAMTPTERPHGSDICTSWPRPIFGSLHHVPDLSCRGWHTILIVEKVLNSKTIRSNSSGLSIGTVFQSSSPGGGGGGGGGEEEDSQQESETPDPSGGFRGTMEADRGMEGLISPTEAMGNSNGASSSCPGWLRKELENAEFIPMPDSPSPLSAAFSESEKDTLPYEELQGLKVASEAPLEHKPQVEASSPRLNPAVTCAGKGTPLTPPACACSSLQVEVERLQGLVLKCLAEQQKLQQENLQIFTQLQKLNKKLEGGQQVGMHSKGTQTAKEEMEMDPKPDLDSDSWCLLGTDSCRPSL
# [11] = molecular target: T4, Serine/threonine-protein kinase Nek9 (Homo sapiens); details: at 1 µM
# [12] = molecular target: Serine/threonine-protein kinase PLK1 (Homo sapiens) (UniProt P53350); details: at 0.1 µM
# Sequence of Serine/threonine-protein kinase PLK1 (Homo sapiens) (P53350 whole entry): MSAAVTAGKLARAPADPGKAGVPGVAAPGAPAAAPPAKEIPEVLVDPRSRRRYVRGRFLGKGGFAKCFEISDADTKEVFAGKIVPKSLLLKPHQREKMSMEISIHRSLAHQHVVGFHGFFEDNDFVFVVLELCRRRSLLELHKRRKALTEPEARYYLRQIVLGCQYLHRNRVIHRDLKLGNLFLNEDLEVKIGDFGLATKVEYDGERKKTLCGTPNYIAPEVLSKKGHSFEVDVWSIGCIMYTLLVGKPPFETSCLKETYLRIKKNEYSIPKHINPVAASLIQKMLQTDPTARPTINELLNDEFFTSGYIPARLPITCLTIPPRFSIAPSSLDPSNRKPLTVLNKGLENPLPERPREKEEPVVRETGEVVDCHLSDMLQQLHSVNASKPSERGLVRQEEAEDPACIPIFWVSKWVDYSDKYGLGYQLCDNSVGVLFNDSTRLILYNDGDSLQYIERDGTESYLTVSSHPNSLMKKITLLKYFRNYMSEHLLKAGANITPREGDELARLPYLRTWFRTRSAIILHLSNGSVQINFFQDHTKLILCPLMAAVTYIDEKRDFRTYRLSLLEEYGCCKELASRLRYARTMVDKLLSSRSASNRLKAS
# [13] = molecular target: Serine/threonine-protein kinase PLK1 (Homo sapiens) (UniProt P53350); details: at 1 µM
# [14] = molecular target: T5, Dual specificity protein kinase TTK (Homo sapiens) (UniProt P33981); details: at 0.1 µM
# T5 sequence (whole entry): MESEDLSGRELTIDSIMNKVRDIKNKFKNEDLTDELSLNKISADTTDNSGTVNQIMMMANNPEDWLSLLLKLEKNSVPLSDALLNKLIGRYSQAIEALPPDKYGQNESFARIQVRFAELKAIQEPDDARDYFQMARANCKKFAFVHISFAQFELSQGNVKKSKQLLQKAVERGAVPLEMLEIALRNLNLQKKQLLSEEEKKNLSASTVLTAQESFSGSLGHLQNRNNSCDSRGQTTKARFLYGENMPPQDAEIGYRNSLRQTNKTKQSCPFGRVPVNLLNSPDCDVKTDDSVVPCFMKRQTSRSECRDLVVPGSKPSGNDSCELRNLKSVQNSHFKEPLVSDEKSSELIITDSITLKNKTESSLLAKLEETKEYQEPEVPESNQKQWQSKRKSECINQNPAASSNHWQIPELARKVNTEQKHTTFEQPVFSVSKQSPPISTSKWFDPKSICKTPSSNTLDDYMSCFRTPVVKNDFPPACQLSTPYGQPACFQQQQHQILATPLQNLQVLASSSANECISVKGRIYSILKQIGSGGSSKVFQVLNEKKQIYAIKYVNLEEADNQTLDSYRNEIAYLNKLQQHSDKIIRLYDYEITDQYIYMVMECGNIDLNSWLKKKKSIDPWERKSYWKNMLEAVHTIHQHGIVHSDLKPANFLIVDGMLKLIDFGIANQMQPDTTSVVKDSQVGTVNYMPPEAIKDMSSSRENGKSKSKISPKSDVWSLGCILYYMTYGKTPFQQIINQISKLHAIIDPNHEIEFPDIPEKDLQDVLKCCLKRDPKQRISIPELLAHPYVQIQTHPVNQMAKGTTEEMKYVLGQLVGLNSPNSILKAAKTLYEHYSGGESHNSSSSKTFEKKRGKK
# [15] = system: T6, Receptor-type tyrosine-protein kinase FLT3 (Homo sapiens), P36888 [D835Y]; details: at 1 µM
# T6 sequence (whole entry): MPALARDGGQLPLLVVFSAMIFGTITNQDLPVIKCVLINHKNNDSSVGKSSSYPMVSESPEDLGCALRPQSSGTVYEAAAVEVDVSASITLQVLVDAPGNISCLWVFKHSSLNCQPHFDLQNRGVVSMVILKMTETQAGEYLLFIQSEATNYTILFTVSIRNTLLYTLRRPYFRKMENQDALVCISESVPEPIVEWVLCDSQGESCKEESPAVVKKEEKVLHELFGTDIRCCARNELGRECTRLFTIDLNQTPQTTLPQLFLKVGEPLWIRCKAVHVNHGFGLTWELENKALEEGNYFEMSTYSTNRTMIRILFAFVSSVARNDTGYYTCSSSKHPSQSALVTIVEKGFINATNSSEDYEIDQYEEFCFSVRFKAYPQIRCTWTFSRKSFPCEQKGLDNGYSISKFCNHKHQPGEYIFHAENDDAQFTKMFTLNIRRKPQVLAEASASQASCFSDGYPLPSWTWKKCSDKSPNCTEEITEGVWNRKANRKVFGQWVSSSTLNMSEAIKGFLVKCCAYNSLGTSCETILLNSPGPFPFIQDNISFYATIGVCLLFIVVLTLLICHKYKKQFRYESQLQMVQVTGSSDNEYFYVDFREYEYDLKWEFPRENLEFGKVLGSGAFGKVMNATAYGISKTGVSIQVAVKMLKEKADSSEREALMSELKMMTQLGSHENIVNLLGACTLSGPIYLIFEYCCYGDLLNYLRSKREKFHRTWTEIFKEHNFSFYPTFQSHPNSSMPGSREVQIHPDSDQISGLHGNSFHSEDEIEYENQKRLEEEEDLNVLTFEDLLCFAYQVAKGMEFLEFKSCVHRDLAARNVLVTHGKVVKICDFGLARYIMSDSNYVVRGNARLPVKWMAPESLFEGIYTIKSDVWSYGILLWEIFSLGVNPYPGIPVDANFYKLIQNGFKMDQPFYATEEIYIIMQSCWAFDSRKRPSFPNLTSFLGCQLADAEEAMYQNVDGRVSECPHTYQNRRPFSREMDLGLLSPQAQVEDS
# [16] = molecular target: Vascular endothelial growth factor receptor 3 (Homo sapiens) (UniProt P35916); details: at 0.1 µM
# Sequence of Vascular endothelial growth factor receptor 3 (Homo sapiens) (P35916 whole entry): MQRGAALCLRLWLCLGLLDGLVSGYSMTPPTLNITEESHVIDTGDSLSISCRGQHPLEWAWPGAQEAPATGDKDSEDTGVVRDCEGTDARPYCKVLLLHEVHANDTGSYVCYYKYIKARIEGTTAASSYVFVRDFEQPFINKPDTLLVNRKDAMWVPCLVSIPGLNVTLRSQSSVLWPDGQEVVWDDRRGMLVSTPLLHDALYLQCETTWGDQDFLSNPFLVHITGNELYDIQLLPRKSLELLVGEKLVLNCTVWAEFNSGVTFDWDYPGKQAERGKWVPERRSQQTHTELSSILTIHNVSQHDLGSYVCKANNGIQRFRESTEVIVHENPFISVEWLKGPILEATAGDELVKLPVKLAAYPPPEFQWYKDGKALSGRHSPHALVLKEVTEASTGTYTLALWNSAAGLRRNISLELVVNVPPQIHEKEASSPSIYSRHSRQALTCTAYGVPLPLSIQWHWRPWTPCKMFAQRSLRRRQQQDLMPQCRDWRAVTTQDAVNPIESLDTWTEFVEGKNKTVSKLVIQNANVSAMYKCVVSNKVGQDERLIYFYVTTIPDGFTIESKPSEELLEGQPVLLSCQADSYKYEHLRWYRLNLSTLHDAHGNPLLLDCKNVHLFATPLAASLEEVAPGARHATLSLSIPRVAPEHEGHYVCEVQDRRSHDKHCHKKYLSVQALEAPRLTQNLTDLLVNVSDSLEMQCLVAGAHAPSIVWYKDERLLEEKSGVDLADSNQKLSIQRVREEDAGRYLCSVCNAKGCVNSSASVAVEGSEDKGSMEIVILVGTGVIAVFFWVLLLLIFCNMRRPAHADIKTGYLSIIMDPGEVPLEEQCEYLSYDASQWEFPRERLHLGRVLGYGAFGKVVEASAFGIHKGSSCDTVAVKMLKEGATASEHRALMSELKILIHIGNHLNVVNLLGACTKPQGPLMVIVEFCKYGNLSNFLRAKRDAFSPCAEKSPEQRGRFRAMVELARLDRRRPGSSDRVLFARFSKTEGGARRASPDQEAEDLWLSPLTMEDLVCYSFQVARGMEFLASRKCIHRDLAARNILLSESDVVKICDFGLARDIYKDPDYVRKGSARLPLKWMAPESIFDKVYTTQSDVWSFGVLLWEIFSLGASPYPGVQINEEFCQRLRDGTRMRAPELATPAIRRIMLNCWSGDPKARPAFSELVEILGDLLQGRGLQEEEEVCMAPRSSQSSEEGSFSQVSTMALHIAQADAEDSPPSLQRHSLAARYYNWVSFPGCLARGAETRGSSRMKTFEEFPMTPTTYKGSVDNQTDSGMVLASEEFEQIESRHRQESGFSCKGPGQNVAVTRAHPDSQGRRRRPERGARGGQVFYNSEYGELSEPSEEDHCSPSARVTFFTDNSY
# [17] = molecular target: Vascular endothelial growth factor receptor 3 (Homo sapiens) (UniProt P35916); details: at 1 µM
# [18] = molecular target: Macrophage colony-stimulating factor 1 receptor (Homo sapiens) (UniProt P07333); details: at 0.1 µM
# Sequence of Macrophage colony-stimulating factor 1 receptor (Homo sapiens) (P07333 whole entry): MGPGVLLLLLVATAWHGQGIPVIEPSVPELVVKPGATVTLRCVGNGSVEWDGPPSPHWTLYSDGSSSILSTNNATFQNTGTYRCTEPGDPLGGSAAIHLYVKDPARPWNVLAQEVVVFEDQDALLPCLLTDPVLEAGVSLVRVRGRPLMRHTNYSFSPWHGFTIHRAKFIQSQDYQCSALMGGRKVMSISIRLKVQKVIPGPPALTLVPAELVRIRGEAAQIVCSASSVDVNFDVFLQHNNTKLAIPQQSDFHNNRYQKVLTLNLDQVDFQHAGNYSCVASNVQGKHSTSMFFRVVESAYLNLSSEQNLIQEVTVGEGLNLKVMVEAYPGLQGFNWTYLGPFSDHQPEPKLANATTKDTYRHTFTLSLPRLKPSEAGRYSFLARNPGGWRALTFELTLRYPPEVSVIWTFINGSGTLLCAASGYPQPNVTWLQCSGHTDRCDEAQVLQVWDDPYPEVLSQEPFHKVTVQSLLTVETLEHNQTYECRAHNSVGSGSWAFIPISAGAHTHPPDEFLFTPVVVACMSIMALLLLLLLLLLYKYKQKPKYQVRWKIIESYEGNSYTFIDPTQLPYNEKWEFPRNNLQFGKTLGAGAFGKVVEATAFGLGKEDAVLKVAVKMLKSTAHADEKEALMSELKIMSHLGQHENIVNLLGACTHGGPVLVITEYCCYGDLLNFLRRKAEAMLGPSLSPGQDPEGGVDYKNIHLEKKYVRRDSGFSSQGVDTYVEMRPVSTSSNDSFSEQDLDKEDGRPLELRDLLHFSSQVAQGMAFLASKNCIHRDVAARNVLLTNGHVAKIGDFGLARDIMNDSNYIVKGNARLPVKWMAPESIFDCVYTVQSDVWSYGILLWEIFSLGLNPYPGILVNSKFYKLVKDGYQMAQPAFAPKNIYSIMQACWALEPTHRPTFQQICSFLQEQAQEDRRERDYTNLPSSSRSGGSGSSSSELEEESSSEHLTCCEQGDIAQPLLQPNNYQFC
# [19] = molecular target: Macrophage colony-stimulating factor 1 receptor (Homo sapiens) (UniProt P07333); details: at 1 µM
# [20] = molecular target: Tyrosine-protein kinase Fyn (Homo sapiens) (UniProt P06241); details: at 0.1 µM
# Sequence of Tyrosine-protein kinase Fyn (Homo sapiens) (P06241 2-537 limits assumed): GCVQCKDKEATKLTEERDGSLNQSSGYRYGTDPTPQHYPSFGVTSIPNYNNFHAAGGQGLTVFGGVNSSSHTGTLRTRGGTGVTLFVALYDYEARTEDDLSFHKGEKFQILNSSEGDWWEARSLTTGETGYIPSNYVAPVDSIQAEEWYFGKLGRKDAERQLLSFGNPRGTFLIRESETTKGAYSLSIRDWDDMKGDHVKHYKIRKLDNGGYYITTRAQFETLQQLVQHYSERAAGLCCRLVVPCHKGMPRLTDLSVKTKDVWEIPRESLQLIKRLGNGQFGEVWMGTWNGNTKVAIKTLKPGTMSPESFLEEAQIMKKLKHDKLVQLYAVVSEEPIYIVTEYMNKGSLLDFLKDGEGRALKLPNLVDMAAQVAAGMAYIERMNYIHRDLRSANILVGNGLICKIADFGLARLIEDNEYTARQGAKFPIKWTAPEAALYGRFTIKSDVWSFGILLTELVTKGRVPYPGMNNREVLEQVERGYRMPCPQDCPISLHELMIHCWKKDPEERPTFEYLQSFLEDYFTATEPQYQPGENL
Compound,inhibition [1],inhibition [2],inhibition [3],inhibition [4],inhibition [5],inhibition [6],inhibition [7],inhibition [8],inhibition [9],inhibition [10],inhibition [11],inhibition [12],inhibition [13],inhibition [14],inhibition [15],inhibition [16],inhibition [17],inhibition [18],inhibition [19],inhibition [20]
N#Cc1c(NC(=O)c2ccc(F)cc2)sc2c1CCCC2,3.72%,9.69%,3.09%,2.18%,1.31%,2.27%,2.25%,2.7%,2.46%,3.12%,0.67%,4.32%,2.6%,4.36%,2.85%,0.08%,-0.81%,0.56%,-0.85%,-0.49%
Cc1cccc2c1NC(=O)/C2=N\Nc1ccc(S(N)(=O)=O)cc1,3.85%,1%,3.8%,2.64%,2.64%,2.04%,1.65%,2.43%,2.36%,4.06%,3.99%,0.77%,2.15%,1.78%,10.5%,3.59%,-0.85%,2.22%,7.87%,2.11%
CS(=O)(=O)CCNCc1coc(-c2ccc3ncnc(Nc4ccc(OCc5ccccc5)cc4)c3c2)c1,4.57%,2.15%,3.07%,4.2%,2.21%,1.54%,2.23%,2.37%,3.98%,8.97%,15.4%,4.26%,5.02%,5.49%,4.15%,4.45%,2.92%,0.22%,7.42%,1.47%
